The panel holds about 83,000 compounds, 20% with a hit somewhere; the sample as a whole holds those more often.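 Assay: single dose, 48 h. Readout: percent growth (0 = no net growth; negative = cell death). Active: <10.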 Active and inactive are the calls of the source.

For this assay, the system named is MDA-MB-468 breast. The assay can be described thus: NCI-60 one-dose screen, 48 h (100 = growth as untreated, 0 = no growth, -100 = all killed). The conditions noted are these: 10 µM unless noted.
Regarding `OC(c1ccccc1)(c1ccccc1)c1ccccc1-c1ccccc1`, the growth is 69.1% (inactive).

Turning to `COc1ccc(S(=O)(=O)NCCNc2nccc(-c3c(-c4cccc([N+](=O)[O-])c4)nc4sccn34)n2)cc1`, the growth was 69.7% (inactive). As for `COc1cc(CNC(=O)/C=C/c2ccccc2)ccc1OCC(=O)NO`, the figure is 92.5% (inactive). On to `C#Cc1nc(C(=O)NCCC(=O)Nc2ccc(NC(=O)c3ccc(/C=C/C(=O)c4nccn4C)cc3)cc2)cs1`, for which the growth is 20.6% (inactive). Consider `CCN(CCCNc1cc2c(c(N)c1S(=O)(=O)O)C(=O)c1ccccc1C2=O)c1ccccc1`, for which the growth was 89% (inactive). For the molecule `COc1ccc(-c2nc(C#N)c(N3CCC(S(=O)(=O)N4CCOCC4)CC3)o2)cc1`, the growth is 107% (inactive). As for `COc1cccc(-c2nc(-c3ccc(NC(=O)c4ccccc4)cc3)[nH]c2-c2ccnc(Br)c2)c1`, the figure is 28.8% (inactive).

On to `Clc1ccc2c(NC3CCC(N4CCOCC4)CC3)ccnc2c1` (stereo not given), for which the growth is 9.58% (active). On to `CON1CCC[C@]2(C)[C@H]3CC[C@@H]4[C@H]5[C@@H](O)C(C)(C)CC[C@]5(CO)CC[C@@]4(C)[C@]3(C)CC[C@H]2C1(C)C`, for which the growth was 114% (inactive). Under `C#CCOc1ccc2ncnc(Nc3ccc(NC(=O)C=C)cc3)c2c1` stands -22.3% (active).

As to `C=CCN1C(=O)/C(=c2\sc3n(c2=O)C2C(NN=3)N(CC)C(=O)N2CC)c2ccccc21` (stereo not given), the growth was 16.3% (inactive). For `Oc1ccccc1-c1nnc(CNc2ccc(Cl)cc2)o1`, the growth is -2.17% (active). With `O=C(CN1CCN(c2cc3c(cc2F)c(=O)c(C(=O)O)cn3C2CC2)CC1)Nc1nc(-c2ccc(Cl)cc2)cs1`, the growth is 21.7% (inactive). `Cn1cc(-c2cc(N)n3nc(-c4cn(C)c5ccc(Cl)cc45)cc3n2)c2cc(Cl)ccc21`: the growth is 96.3% (inactive). As to `N#Cc1cccc(NC(=O)c2oc3ccccc3c2-c2cnn(-c3ccccc3)c2)c1`, the growth was 66.6% [50 µM] (inactive). In the case of `NC(=O)c1c(NC(=O)c2cccc(C(F)(F)F)c2F)sc2c1CCC(=O)C2`, the growth is -1.45% (active). As to `COc1cccc2c1C=C1CCCCC3=Cc4c(OC)cccc4OC13O2`, the growth was 19% (inactive). `Cc1ccc(C(C)C)c(OCc2ccc(C(=O)N/N=C/c3cccc(O)c3O)cc2)c1`: the growth is 75.7% (inactive). Regarding `C#CCOc1ccccc1/C=N/Nc1nc(-c2ccc(Cl)cc2)cs1`, the growth is 95.6% (inactive). Under `CCOC(=O)C1=C(C)NC(C)=C(C(=O)OCC)C1(C)C` stands 98.8% (inactive); under `CCn1cc(-c2ccnc(NCCNS(=O)(=O)c3ccc(Br)cc3)c2)c(-c2cccc(OC)c2)n1`, 60.6% (inactive).

As to `COc1cc(OC)cc(-c2ccc(-c3ccc(C(=N)N)s3)s2)c1`, the growth was -76.9% (active). With `O=C(NNC(=O)c1ccc([N+](=O)[O-])cc1)c1ccc([N+](=O)[O-])cc1`, the growth is 109% (inactive). Consider `Nc1ncnc2c1ncn2C1(CO)OCC(O)C(O)C1O` (stereo not given), for which the growth is 108% (inactive). Under `COc1ccc(OC)c2c1[nH]c(=O)c1c3ncccc3cn21` stands 12.2% (inactive).

Consider `CC(=O)Nc1ccc2cc3ccc(NC(C)=O)cc3nc2c1`, for which the growth was 56.5% (inactive).

Consider `O=C(NNc1nc(Cl)nc(N2CCN(C(c3ccccc3)c3ccccc3)CC2)n1)c1ccccc1`, for which the growth is -47.2% (active). As for `Cc1cc2c(F)c(Oc3ncnc(Nc4ccc(N5C[C@@H](C)N[C@@H](C)C5)cc4)c3C#N)cc(F)c2[nH]1`, the figure is -5% (active); as for `Oc1ccc(N=Nc2ccc(Br)cc2)c(O)c1`, 15.4% (inactive). Take `COc1cc(Cn2ncc3ccc(NC(=O)c4cc5ccccc5oc4=N)cc32)cc(OC)c1OC`: the growth was 36.8% (inactive). For `CC(C)c1ccc(/C=N/Nc2nc3ccccc3s2)cc1`, the growth was 110% (inactive). For the molecule `Nc1nsc(C(=O)c2ccc(O)cc2)n1`, the growth was 105% (inactive).

As for `Cc1ccc2nc(NC(=O)CSc3nc(-c4ccccc4)c(C#N)c(=O)n3Cc3ccccc3)sc2c1`, the growth was 102% (inactive). Regarding `C=CCN(CC=C)C(=O)[C@H](CC)[C@@H]1CC[C@@H](C)[C@@H]([C@H](C)[C@@H](O)[C@@H](C)C(=O)[C@H](CC)C2O[C@]3(C=CC(=O)[C@]4(CC[C@@](C)([C@H]5CC[C@](O)(CC)[C@H](C)O5)O4)O3)[C@H](C)C[C@@H]2C)O1` (stereo not given in full), the growth was -17.4% (active).

Turning to `Cc1cc(=O)n(-c2ccc(F)cc2)[nH]1`, the growth is 113% (inactive). As for `O=C1/C(=C/c2c[nH]c(=O)[nH]c2=O)SC(=S)N1Cc1ccccc1`, the figure is 109% (inactive). For `S=C(S)N1CCCC1`, the growth is 111% (inactive).

As to `CSc1n(Cc2ccc3ccccc3c2)c(C)c[n+]1Cc1ccc2ccccc2c1`, the growth was -47.5% (active). For `O=C(Nc1cccnc1)c1ccc2ccc3ccc(C(=O)Nc4cccnc4)nc3c2n1`, the growth was -1.83% (active). On to `Nc1c(C(=O)Nc2cccc3cnccc23)sc2nc3c(cc12)CN(Cc1ccccc1)CC3`, for which the growth was 94.8% (inactive).

The record behind these values is PubChem BioAssay (NCI).
